Test results taken from PubChem BioAssay AID1508611 (The Scripps Research Institute Molecular Screening Center, 2020).
Among all 6,700 compounds or so, about 20 (0.3%) were called active. The sample as a whole holds a higher share of actives than the screen did. A number with no mark means an inactive call.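 Rule for the calls: active = mean percent activation in the counterscreen above 29.09%; inactive = the rest.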

What follows are compounds tested against Glucose-dependent insulinotropic receptor (Homo sapiens) (UniProt Q8TDV5) (assay: off-target GPR119 activation – cell-based, PathHunter beta-arrestin, luminescence, triplicate, counter-screen for GPR151 activator project (AID 1508611)). Settings: GPR119 PathHunter beta-arrestin cells, 90 min, at 11.2 µM, hits give high values, 0 = compound-well median, 100 = enzyme-acceptor control.
Glucose-dependent insulinotropic receptor (Homo sapiens), sequence (Q8TDV5 whole entry, looked up): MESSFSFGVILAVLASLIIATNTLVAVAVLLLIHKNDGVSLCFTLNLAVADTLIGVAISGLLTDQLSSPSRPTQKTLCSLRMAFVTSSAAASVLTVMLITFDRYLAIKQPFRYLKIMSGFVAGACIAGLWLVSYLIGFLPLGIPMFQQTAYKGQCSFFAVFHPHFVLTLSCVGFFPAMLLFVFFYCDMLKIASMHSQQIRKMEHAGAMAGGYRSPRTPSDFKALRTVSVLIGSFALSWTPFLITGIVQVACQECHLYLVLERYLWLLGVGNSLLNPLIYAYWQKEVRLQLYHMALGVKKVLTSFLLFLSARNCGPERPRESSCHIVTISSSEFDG

SMILES	activation
Cc1ccc[n+](-c2ncnc(N)c2[N+](=O)[O-])c1	-3.57%
O=C(Cc1cccs1)NCCC1=CCCCC1	0.59%
O=C(CC1C(=O)NCCN1C(=O)c1ccc([N+](=O)[O-])cc1)Nc1cccc(Cl)c1 (stereo not given)	8.78%
COCCNC(=S)N1CCN(c2ccccc2OC)CC1	-11.2%
COCCn1c(C)cc(C(=O)CSc2nnc(-c3ccccc3)o2)c1C	0.76%
O=c1[nH]c(=S)[nH]c(O)c1C=Nc1ccc(F)c(Cl)c1	5.32%
Cc1nc2cc(C(=O)NCc3ccc4c(c3)OCO4)ccc2n1-c1ccc(OCc2ccccc2)cc1	-11.3%
CC(C)n1c(=O)[nH]c2c(C(N)=O)nc(-c3ccc(-c4ccccc4)cc3)nc21	8.53%
c1ccc(-c2nc(-c3cccs3)[nH]c2-c2cccs2)cc1	-1.67%
COc1cccc(C2SCC(=O)N2c2cccc(C)c2)c1OC (stereo not given)	13.2%
CCOC(=O)c1cc2cc(-c3c(C)oc4cc(OC(C)=O)ccc4c3=O)ccc2o1	-2.06%
COc1ccccc1C1CCCN1C(=O)C1CCN(c2nc(C)c3ccccc3n2)CC1 (stereo not given)	0.39%
CC(=O)Nc1nnc(CCOCC(C)OCCc2nnc(NC(C)=O)s2)s1 (stereo not given)	12.3%
CCCCOC(=O)C1=C(C)NC2=C(C(=O)CCC2)C1c1cccc([N+](=O)[O-])c1 (stereo not given)	-13.7%
C=CCn1c(=O)c2ccc(C(=O)NCc3ccc4c(c3)OCO4)cc2n(CC(N)=O)c1=O	5.23%
O=C(N/N=C/c1cccc(Cl)c1Cl)c1cccs1	-19.1%
CCc1ccc(S(=O)(=O)NCCOc2cc(N3CCOCC3)ncn2)cc1	0.5%
N#Cc1ccc(N2CCN(CCCNC(=O)Nc3ccccc3)CC2)cc1	-8.24%
CC1(C(=O)Nc2cccc(C(F)(F)F)c2)CC2c3ccccc3C1c1ccccc12 (stereo not given)	0.35%
O=C(C(Cc1ccccc1)N1C(=O)C2C3c4ccccc4C(c4ccccc43)C2C1=O)N1CCOCC1 (stereo not given)	7.72%
c1cncc(Nc2nc(NC3CC3)c3ncn(C4CCCCC4)c3n2)c1	-7.65%
COc1cc(/C=N/N=C2/NC(=O)CS2)ccc1OC(=O)c1ccccc1C	-7.49%
Cc1ccc(C(C)C)c(OCCCn2ccnc2)c1	0.47%

SMILES	activation
Clc1ccccc1C1C=C(c2ccc(I)cc2)Nc2nnnn21 (stereo not given)	-6.17%
CCCOC1(C(F)(F)F)NC(=O)N(c2ccc(C(C)C)cc2)C1=O (stereo not given)	-7.99%
COc1cc([N+](=O)[O-])ccc1NC(=S)NCc1cc(C)n(C)n1	-4.23%
COc1ccc(Nc2nc(-c3ccc(F)cc3)cs2)c(OC)c1	5.77%
COCCNC(=O)CSc1nccn1Cc1ccco1	5.14%
CCC(=O)Nc1cc(C(=O)O)ccc1C	0.03%
O=C(Nc1ccc2[nH]ncc2c1)N1CCCNCC1	3.8%
Cc1ccccc1C(=O)NCc1nc(-c2ccc(Cl)cc2)no1	10.3%
CCOC(=O)C1=CN(C)C=C(C(=O)OCC)C1c1ccc(OC)cc1	7.33%
COc1ccc(OC)c(NC(=O)CSc2nnc3[nH]c(=O)c(C)c(C)n23)c1	3.38%
CCCOC(=O)C1=C(C)NC(=O)NC1c1ccc(Br)cc1 (stereo not given)	-8.21%
O=C1CCC(CCNCCOc2ccccc2)N1CCc1ccccc1 (stereo not given)	12.1%
C=CCSC1=C(C#N)C(c2ccc(Cl)cc2Cl)CC(=O)N1 (stereo not given)	-2.2%
CC1=C(C(=O)Nc2cccc(F)c2)C(c2ccccn2)C2=C(CCCC2=O)N1 (stereo not given)	0.3%
O=C(/C=C/Nc1ccccc1NS(=O)(=O)c1ccc([N+](=O)[O-])cc1)c1ccco1	-7.75%
Cc1nc2nc(SCc3ccc([N+](=O)[O-])cc3)nn2c(C)c1Cc1c(F)cccc1Cl	15.8%
CCN1/C(=C/c2ccc3cc(C)ccc3[n+]2CC)Sc2ccc(-c3ccccc3)cc21	0.91%
CC1(c2ccccc2NC(=O)c2ccc([N+](=O)[O-])cc2)CC1	0.99%
FC(F)(F)c1ccc(Cn2cnc3c(NCc4cccc(C(F)(F)F)c4)nc(Nc4ccc(N5CCOCC5)cc4)nc32)cc1	-10.4%
O=C(N/N=C/c1cc(Cl)ccc1O)c1cc(-c2ccccc2)n[nH]1	-13.8%
CN1C(=O)c2ccc(N3C(=O)c4cccc([N+](=O)[O-])c4C3=O)cc2C1=O	-8.76%
CC(=O)Oc1cccc(N2C(=O)C3C4c5ccccc5C(C)(c5ccccc54)C3C2=O)c1 (stereo not given)	-7.48%
O=C(COc1ccc(S(=O)(=O)NCCc2ccccc2)cc1)NC1CC1	-10.3%

SMILES	activation
COc1ccc(OC)c(NC(=O)CN(c2cccc(C)c2C)S(C)(=O)=O)c1	-9.68%
OCCC1CN(Cc2ccc3cc(F)ccc3n2)CCN1C1CCCC1 (stereo not given)	11.7%
O=C(NCc1ccsc1)c1ccc(-n2cccc2)cc1	-3.28%
COCCNC(=O)c1cc2c(=O)n3ccccc3nc2n(CCc2ccccc2)c1=N	3.06%
O=C(CCn1cnc2c(cnn2-c2ccc(F)cc2)c1=O)NCCC1=CCCCC1	1.14%
O=C(Cn1c(=O)n(Cc2cccs2)c(=O)c2cccnc21)Nc1ccc(F)cc1	-1.72%
CSc1ncc(C(=O)NCCc2c[nH]c3ccccc23)c(C)n1	-0.1%
CC(C)N1CCc2c(sc(NC(=O)Cc3ccccc3)c2C#N)C1	-3.52%
COc1cc(Nc2ccnc(Nc3ccc(N4CCOCC4)cc3)n2)cc(OC)c1OC	31.6% (active)
Cc1ccc(NCC(=O)N/N=C\c2ccc(I)o2)cc1	-0.01%
CCOC(=O)c1cccc(NC(=O)/C=C/c2ccccc2)c1	2.43%
CCCN1C(=O)c2ccc(C(=O)Nc3ccc(C(C)=O)cc3)cc2C1=O	0.52%
CN(C)c1cccc(Nc2cc(C(=O)Nc3ccc(N4CCOCC4)cc3)ccn2)c1	-10.4%
COc1cccc(/C=C(\C#N)c2nc3ccc(C)cc3[nH]2)c1OC	17.6%
O=C(c1ccccc1)N1CCCCC(Sc2ncnc3sc4c(c23)CCCC4)C1=O (stereo not given)	0.65%
O=C(CC12CC3CC(CC(C3)C1)C2)Nc1ccc2oc(=O)ccc2c1	-8.76%
CCOc1ccc(NC(=O)COc2cccc(C)c2C)cc1	6%
COc1cccc(-c2nnc(NC(=O)CSc3ccccc3)o2)c1	6.53%
Oc1ccc(Cn2cc[nH]c2=S)cc1	-8.52%
COc1cccc(C(=O)NC(=S)Nc2ccc(OC)cc2OC)c1	5.05%
CC(C(=O)NCCN1CCOCC1)n1c2ccccc2c2cn[nH]c(=O)c21 (stereo not given)	5.53%
COc1ccc(N2C(=O)C(Cl)=C(Nc3ccc(C)cc3)C2=O)cc1	9.02%
COc1ccc(/C=C(\C#N)C(=O)Nc2cccc(S(=O)(=O)N3CCCCC3)c2)cc1	-10.3%

SMILES	activation
CCOC(=O)C1=C(CC)OC(N)=C(C#N)C1c1ccc(C(F)(F)F)cc1 (stereo not given)	-9.1%
COc1ccc(C2=NN(C(=O)c3cc(OC)c(OC)c(OC)c3)C(c3ccc(Cl)cc3)C2)cc1OC (stereo not given)	10.6%
CCCn1ncc(CN2CCCC(N3CCC(CO)CC3)C2)c1C (stereo not given)	1.74%
CCOc1cc(C2C3=C(CCCC3=O)NC3=C2C(=O)CCC3)cc(Br)c1OCC	8.25%
O=C(c1cc([N+](=O)[O-])ccc1NC1CCCCC1)N1CCOCC1	-18.9%
CS(=O)(=O)N(CC(=O)Nc1ccc(F)cc1F)c1ccc(F)cc1	-2.79%
CCc1ccc(-n2c(C)c(C)n3c4c(=O)n(CC)c(=O)n(C)c4nc23)cc1	-2.08%
CC(=O)Nc1ccc(NC(=O)c2ccc3nc(Br)sc3c2)cc1	-3.64%
CC(C)c1ccc(Nc2nccn3c(-c4cccc(CO)c4)cnc23)cc1	15.7%
CC(=O)c1cccc(-c2nc(Nc3ccc(Oc4ccccc4)cc3)c3ncn(-c4ccsc4)c3n2)c1	1.29%
CC1CCN(C(=O)C(NS(=O)(=O)c2ccc3c(c2)oc(=O)n3C)C(C)C)CC1 (stereo not given)	6.52%
Cc1ccc(-c2nnc(N3CCOCC3)c3ccccc23)cc1S(=O)(=O)N1CCN(C)CC1	-11.5%
O=C(Cc1cccs1)Nn1c(-c2cccc([N+](=O)[O-])c2)nc2ccccc2c1=O	13.2%
Cc1cccc(-n2nc3c(c2NC(=O)CCC2CCCCC2)CS(=O)(=O)C3)c1C	7.21%
CO[C@@H]1COC(=O)[C@@H](C)COC(=O)[C@H](C)NC(=O)C/C=C/[C@H]1C	10.4%
COc1ccccc1C(=O)N/C(=C\c1ccc2c(c1)OCO2)C(N)=O	4.53%
COC(=O)[C@@H]1CC[C@H](C)[C@@H](c2ccc(C)cc2)N1C(=O)c1ccc(/C=N/O[C@H](C)c2cn([C@@H]3COC[C@H]3O)nn2)cc1	-5.11%
CC(C)(C)NC(=O)Cc1coc2ccc3ccccc3c12	-5.33%
Cc1ccc(S(=O)(=O)Cn2nnnc2CN2CCN(c3ccccc3F)CC2)cc1	8.39%
COc1ccc2c(c1)C=C(CN1CCN(CC3CCCCC3)C(CCO)C1)CO2 (stereo not given)	10.3%
O=C(Cn1c(=S)nc2ccccn21)N1CCc2ccccc2C1	4.38%
